In PubChem BioAssay (EPA / NIEHS) one finds outcome and AC50 data, which are given here for five compounds.

The source made the active and inactive calls. The calls were made as follows: active = hit-call score of the fitted dose curve at least 0.9, where 1 is the maximum; inactive = score below 0.9.

The nature of test [1]: ATG_CRE_CIS: Attagene CIS-FACTORIAL HepG2 Assay for human cAMP Responsive Element (CRE) binding protein 3 (AID 2282926). The note with it: HepG2 CRE cis-reporter, Attagene multiplexed mRNA; actives raise or lower the signal. The method in brief:
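We dosed HepG2 cells bearing multiple cis-promoter reporter units for 24 h and measured reporter mRNA by RT-PCR with capillary electrophoresis detection. Bidirectional concentration-response fitting used DMSO as negative control.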

Test [2] deals with CCAAT/enhancer-binding protein beta (Homo sapiens) (UniProt P17676). The test can be described thus: ATG_C_EBP_CIS: Attagene CIS-FACTORIAL HepG2 Assay for human CCAAT/Enhancer Binding Protein (C/EBP) beta (AID 2282927). The note with it: HepG2 Attagene cis-factorial transcription factor reporter; actives raise or lower the signal. The method in brief: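 HepG2 transiently transfected with multiplexed reporter units under cis-regulatory promoters reporting endogenous C/EBPb activity. After 24 h exposure, reporter mRNA assayed by RT-PCR, fluorescent labelling, HpaI digestion and capillary electrophoresis; bidirectional fitting versus DMSO.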

The nature of test [3]: ATG_CMV_CIS: Attagene CIS-FACTORIAL HepG2 Assay for human CMV (Internal Marker) (AID 2282928).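 Also: endpoint acts as a background internal control marker rather than a target.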 The note with it: HepG2 CMV promoter reporter, transcription factor profiling; actives raise or lower the signal. The procedure, abridged:
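Cell system: HepG2, transiently transfected multiple reporter units under cis promoters. Exposure: 24 h. Detection: RT-PCR, FAM labeling, HpaI digestion, capillary electrophoresis. Analysis: bidirectional, DMSO baseline.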

Test [4] is described as follows: ATG_DR4_LXR_CIS: Attagene CIS-FACTORIAL HepG2 Assay for human Liver X Receptor (LXR), DR4 submotif (AID 2282929). The conditions noted are these: HepG2 Attagene DR4 cis-reporter, mRNA transcription; actives raise or lower the signal. The procedure, abridged: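 HepG2 cells transiently transfected with cis-promoter-driven multiplexed reporter units (DR4 element) were dosed for 24 h. Reporter mRNA was quantified by RT-PCR, fluorescent primer extension, HpaI digestion and capillary electrophoresis; bidirectional fitting versus DMSO baseline.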

A short description of test [5]: ATG_AP_1_CIS: Attagene CIS-FACTORIAL HepG2 Assay for human Activator Protein 1 (AP-1) (AID 2282931). The conditions noted are these: HepG2 Attagene cis-factorial AP-1 reporter mRNA; actives raise or lower the signal. The procedure, abridged:
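HepG2 cells transiently transfected with cis-element-driven multiplex reporter units; 24 h compound exposure. Reporter mRNA quantified by RT-PCR, FAM-labelled fragments resolved by capillary electrophoresis; bidirectional fit versus DMSO baseline.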

Test [6] in a line: ATG_AP_2_CIS: Attagene CIS-FACTORIAL HepG2 Assay for human Activator Protein 2 (AP-2) (AID 2282932). The note with it: HepG2 AP-2 cis-reporter, Attagene transcription factor profiling; actives raise or lower the signal. The procedure, abridged:
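Multiplexed mRNA reporter assay in HepG2: cis-regulated units report endogenous factor activity after 24 h treatment. Fluorescence from capillary electrophoresis of RT-PCR products gives the signal, with DMSO as baseline.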

Test [7] addresses Retinoic acid receptor alpha (Homo sapiens) (UniProt P10276). The test can be described thus: ATG_DR5_RAR_CIS: Attagene CIS-FACTORIAL HepG2 Assay for human Retinoic Acid Receptor Alpha (RARE), DR5 submotif (AID 2282934). The note with it: HepG2 Attagene cis-factorial RARE DR5 reporter, mRNA; actives raise or lower the signal. The procedure, abridged: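 HepG2 cells transiently transfected with multiplexed reporter units; DR5 cis-element drives reporter through endogenous transcription factors. After 24 h dosing, reporter mRNA quantified by RT-PCR, fluorescent labeling, HpaI digestion and capillary electrophoresis; bidirectional fitting versus DMSO.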

Test [8] concerns the target Transcription factor E2F1 (Homo sapiens) (UniProt Q01094). The test can be described thus: ATG_E2F_CIS: Attagene CIS-FACTORIAL HepG2 Assay for human E2F Transcription Factor 1 (AID 2282935). The note with it: HepG2 Attagene cis-reporter, E2F reporter RNA transcripts; actives raise or lower the signal. The method in brief:
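Measures reporter transcript levels via RT-PCR with capillary electrophoresis detection in HepG2 cells harboring cis-regulated reporter units; 24 h post-dose; bidirectional curve fitting with DMSO as baseline.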

Test [9] in a line: ATG_E_Box_CIS: Attagene CIS-FACTORIAL HepG2 Assay for human Enhancer Box (E-box) (AID 2282936). The note with it: HepG2 E-box cis-reporter transcription, actives raise or lower the signal. The procedure, abridged:
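First, HepG2 cells receive multiple cis-regulated reporter constructs by transient transfection. Next, chemicals are applied for 24 h. Finally, reporter mRNA is quantified via RT-PCR and capillary electrophoresis, with DMSO as baseline.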

Test [10] is described as follows: ATG_EGR_CIS: Attagene CIS-FACTORIAL HepG2 Assay for human Early Growth Response 1 (EGR1) (AID 2282938). The note with it: HepG2 Attagene CIS-FACTORIAL EGR reporter mRNA; actives raise or lower the signal. The method in brief: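 HepG2 cells transiently transfected with cis-promoter-driven multiplexed reporter transcription units; reporter mRNA measured 24 h after compound dosing by RT-PCR, 6-FAM primer extension, HpaI digestion and capillary electrophoresis. Bidirectional fit versus DMSO baseline.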

The nature of test [11]: ATG_M_19_CIS: Attagene CIS-FACTORIAL HepG2 Assay for M19 Transcription Factor (Internal Marker) (AID 2282939). The conditions noted are these: HepG2 Attagene CIS-FACTORIAL M19 internal marker reporter; actives raise or lower the signal. The procedure, abridged:
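HepG2 cells transiently transfected with cis-regulated multiple reporter transcription units were dosed for 24 h; reporter mRNA was quantified by RT-PCR, 6-FAM primer-extension labelling, HpaI digestion and capillary electrophoresis, with bidirectional fitting against DMSO baseline.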

Test [12] can be described thus: ATG_ERE_CIS: Attagene CIS-FACTORIAL HepG2 Assay for Estrogen Response Element (ERE) (AID 2282940). The conditions noted are these: HepG2 ERE cis-reporter, Attagene RNA transcript; actives raise or lower the signal. The procedure, abridged: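 HepG2 cells transiently transfected with cis-promoter-driven multiplexed reporter transcription units report endogenous TF activity. After 24 h compound exposure, reporter mRNA is quantified by RT-PCR with capillary electrophoresis fluorescence; bidirectional fitting versus DMSO baseline.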

The nature of test [13]: ATG_Ets_CIS: Attagene CIS-FACTORIAL HepG2 Assay for human Erythroblast Transformation Specific (ETS) (AID 2282941). The note with it: HepG2 ETS cis-reporter transcription, actives raise or lower the signal. The method in brief: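 After transient cis-reporter transfection, HepG2 cells receive test chemical for 24 h. Reporter mRNA levels, measured by RT-PCR and capillary electrophoresis fluorescence, are analysed bidirectionally relative to the DMSO baseline.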

Test [14] concerns the target Hepatocyte nuclear factor 3-beta (Homo sapiens) (UniProt Q9Y261). Briefly: ATG_FoxA2_CIS: Attagene CIS-FACTORIAL HepG2 Assay for human Forkhead box A2 (FOXA2) (AID 2282942). The conditions noted are these: HepG2 cis-reporter transcription factor activity, 24 h; actives raise or lower the signal. The method in brief:
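HepG2 cells transiently transfected with multiple cis-regulated reporter transcription units, dosed for 24 h. Reporter mRNA measured by RT-PCR, 6-FAM labelling, HpaI digestion and capillary electrophoresis; bidirectional fitting against DMSO baseline.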

Test [15] can be described thus: ATG_FoxO_CIS: Attagene CIS-FACTORIAL HepG2 Assay for human Forkhead box O (FoxO) (AID 2282943). The conditions noted are these: HepG2 Attagene cis-reporter, FoxO element, mRNA; actives raise or lower the signal. The method in brief:
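HepG2 cells transiently transfected with cis-element-driven reporter units report endogenous FoxO activity. After 24 h chemical exposure, reporter mRNA quantified by RT-PCR, fluorescent labeling, HpaI digestion and capillary electrophoresis; bidirectional fit versus DMSO.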

Test [16] in a line: ATG_GATA_CIS: Attagene CIS-FACTORIAL HepG2 Assay for human GATA Binding Protein (AID 2282944). The note with it: HepG2 GATA cis-element reporter, Attagene multiplex mRNA; actives raise or lower the signal. The method in brief:
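HepG2 cells transiently transfected with multiplexed cis-element reporter units reflecting endogenous transcription factor activity; reporter mRNA measured after 24 h dosing by RT-PCR, 6-FAM labeling, HpaI digestion and capillary electrophoresis. Bidirectional fitting versus DMSO baseline.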

A short description of test [17]: ATG_GLI_CIS: Attagene CIS-FACTORIAL HepG2 Assay for human Zinc Finger Protein GLI1 (AID 2282945). The note with it: HepG2, Attagene cis-factorial reporter mRNA, GLI element; actives raise or lower the signal. The method in brief:
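Transiently transfected HepG2 cells report endogenous transcription factor activity via cis-element-driven reporter units. After 24 h compound exposure, reporter mRNA was measured by RT-PCR with capillary electrophoresis; bidirectional fitting against DMSO baseline.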

Test [18] addresses Aryl hydrocarbon receptor (Homo sapiens) (UniProt P35869). The test can be described thus: ATG_Ahr_CIS: Attagene CIS-FACTORIAL HepG2 Assay for human Aryl Hydrocarbon Receptor (Ahr) (AID 2282930). The conditions noted are these: HepG2 AhR cis-factorial reporter transcription; actives raise or lower the signal. The method in brief:
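HepG2 cells transiently transfected with cis-element-driven multiplexed reporter units; endogenous AhR activity read as reporter mRNA 24 h after dosing, via RT-PCR, 6-FAM labelling, HpaI digestion and capillary electrophoresis. Bidirectional fit relative to DMSO.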

A short description of test [19]: ATG_M_61_CIS: Attagene CIS-FACTORIAL HepG2 Assay for M61 Transcription Factor (Internal Marker) (AID 2282937). The conditions noted are these: HepG2 Attagene CIS-FACTORIAL M61 internal marker reporter; actives raise or lower the signal. The method in brief:
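HepG2 cells transiently transfected with cis-element-driven multiple reporter transcription units, dosed for 24 h. Reporter mRNA measured by RT-PCR, 6-FAM primer-extension labelling, HpaI digestion and capillary electrophoresis; bidirectional fit versus DMSO baseline.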

CCAAT/enhancer-binding protein beta (Homo sapiens), sequence (P17676 whole entry, looked up): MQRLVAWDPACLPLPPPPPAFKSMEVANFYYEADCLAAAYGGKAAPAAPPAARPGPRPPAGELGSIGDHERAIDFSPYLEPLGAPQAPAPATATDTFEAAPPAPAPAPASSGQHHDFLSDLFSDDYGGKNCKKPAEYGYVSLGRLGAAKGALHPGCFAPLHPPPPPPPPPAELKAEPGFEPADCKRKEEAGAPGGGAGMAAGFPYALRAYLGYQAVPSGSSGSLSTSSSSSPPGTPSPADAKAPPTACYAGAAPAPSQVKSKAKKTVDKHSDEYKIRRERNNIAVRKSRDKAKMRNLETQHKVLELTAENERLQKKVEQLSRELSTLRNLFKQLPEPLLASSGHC
Retinoic acid receptor alpha (Homo sapiens), sequence (P10276 whole entry, looked up): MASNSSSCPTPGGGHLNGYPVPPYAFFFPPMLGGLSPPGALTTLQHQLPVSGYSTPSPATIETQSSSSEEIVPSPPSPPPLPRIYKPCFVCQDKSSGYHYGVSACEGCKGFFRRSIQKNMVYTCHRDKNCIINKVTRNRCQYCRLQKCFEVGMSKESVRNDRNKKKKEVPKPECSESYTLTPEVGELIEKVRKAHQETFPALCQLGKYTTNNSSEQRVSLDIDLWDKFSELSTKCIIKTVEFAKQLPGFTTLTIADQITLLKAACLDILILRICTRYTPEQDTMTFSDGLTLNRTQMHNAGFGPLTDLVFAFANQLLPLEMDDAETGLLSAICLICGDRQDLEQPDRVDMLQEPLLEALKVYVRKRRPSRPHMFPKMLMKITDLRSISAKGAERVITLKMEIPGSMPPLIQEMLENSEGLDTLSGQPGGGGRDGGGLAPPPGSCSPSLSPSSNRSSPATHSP
Hepatocyte nuclear factor 3-beta (Homo sapiens), sequence (Q9Y261 whole entry, looked up): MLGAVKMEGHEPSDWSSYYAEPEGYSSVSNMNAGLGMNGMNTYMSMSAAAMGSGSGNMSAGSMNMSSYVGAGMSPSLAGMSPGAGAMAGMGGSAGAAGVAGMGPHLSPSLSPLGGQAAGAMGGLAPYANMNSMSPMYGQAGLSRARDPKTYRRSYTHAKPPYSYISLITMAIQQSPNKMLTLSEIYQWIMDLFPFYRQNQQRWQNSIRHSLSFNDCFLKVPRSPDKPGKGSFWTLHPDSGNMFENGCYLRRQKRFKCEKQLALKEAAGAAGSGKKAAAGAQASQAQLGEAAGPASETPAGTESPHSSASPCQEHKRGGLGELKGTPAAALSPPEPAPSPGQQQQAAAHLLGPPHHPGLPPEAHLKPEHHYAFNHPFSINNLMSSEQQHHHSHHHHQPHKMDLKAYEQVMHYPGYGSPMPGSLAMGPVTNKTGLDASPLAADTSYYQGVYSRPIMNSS
Transcription factor E2F1 (Homo sapiens), sequence (Q01094 whole entry, looked up): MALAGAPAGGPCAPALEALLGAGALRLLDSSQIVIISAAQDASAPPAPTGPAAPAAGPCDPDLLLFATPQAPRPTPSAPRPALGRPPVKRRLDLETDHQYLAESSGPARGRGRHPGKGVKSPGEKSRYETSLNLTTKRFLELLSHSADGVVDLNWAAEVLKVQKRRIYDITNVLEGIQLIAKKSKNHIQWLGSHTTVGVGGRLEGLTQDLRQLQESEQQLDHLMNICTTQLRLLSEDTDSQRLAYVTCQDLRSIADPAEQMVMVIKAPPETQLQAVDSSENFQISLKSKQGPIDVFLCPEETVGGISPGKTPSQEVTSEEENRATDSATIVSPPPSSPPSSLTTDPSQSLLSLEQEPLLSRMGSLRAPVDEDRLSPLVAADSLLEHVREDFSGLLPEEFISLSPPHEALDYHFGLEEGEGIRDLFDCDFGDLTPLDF
Aryl hydrocarbon receptor (Homo sapiens), sequence (P35869 whole entry, looked up): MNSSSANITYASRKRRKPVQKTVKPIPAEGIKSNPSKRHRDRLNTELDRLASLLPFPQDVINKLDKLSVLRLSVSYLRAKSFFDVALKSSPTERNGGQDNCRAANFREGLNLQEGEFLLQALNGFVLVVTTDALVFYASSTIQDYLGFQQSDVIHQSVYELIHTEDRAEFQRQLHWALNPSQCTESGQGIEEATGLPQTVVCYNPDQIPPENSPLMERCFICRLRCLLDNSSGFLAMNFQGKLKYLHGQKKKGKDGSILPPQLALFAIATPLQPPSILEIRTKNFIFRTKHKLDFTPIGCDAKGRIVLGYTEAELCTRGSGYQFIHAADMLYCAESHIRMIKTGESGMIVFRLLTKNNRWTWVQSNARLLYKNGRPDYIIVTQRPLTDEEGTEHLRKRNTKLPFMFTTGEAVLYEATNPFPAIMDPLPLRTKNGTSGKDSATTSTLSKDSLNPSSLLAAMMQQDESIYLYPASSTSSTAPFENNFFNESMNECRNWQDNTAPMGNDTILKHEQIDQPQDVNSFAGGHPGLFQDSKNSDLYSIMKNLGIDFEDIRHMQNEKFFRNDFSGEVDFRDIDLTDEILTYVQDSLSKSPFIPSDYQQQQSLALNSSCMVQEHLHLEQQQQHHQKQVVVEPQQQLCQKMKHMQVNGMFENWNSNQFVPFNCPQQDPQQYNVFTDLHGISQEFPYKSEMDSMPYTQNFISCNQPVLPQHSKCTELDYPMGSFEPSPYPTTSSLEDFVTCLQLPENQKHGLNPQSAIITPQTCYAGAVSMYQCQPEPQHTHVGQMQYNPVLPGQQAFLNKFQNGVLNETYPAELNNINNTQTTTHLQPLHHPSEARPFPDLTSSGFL

Regarding `CCOC(=O)c1ccccc1C(=O)OCC`, the outcome in test [1], in test [2], in test [3], in test [4], in [5] and in test [6] was inactive. Further, the compound was classed as inactive in test [7], in test [8], in test [9], in [10], in test [11] and in test [12]. The result in test [13], in [14], in [15], in test [16] and in test [17] was inactive.

As usually defined, the AC50 is the midpoint of the concentration-response curve, whichever way the signal moves. Turning to `Oc1ccc(I)cc1`, the compound was classed as inactive in test [1], in test [2], in [3], in test [4], in test [18] and in test [5]. The outcome in test [6], in [7], in test [8], in [9], in [19] and in test [10] was inactive. Further, the compound was classed as inactive in test [11], in test [13], in [14], in [15], in [16] and in test [17]. The AC50 in test [12] is 23.7 µM (active).

`CSC(C)(C)C=NO`: the outcome in test [1], in test [2], in [3], in [4], in [18] and in test [5] was inactive. Also, the outcome in test [6], in [8], in [9], in [19], in [10] and in test [11] was inactive. In addition, the compound was classed as inactive in test [12], in test [13], in test [14], in test [15], in test [16] and in test [17].

Turning to `Nc1cc2c3c(c1)C(c1ccccc1)=N[C@@H](NC(=O)c1cccnc1)C(=O)N3CC2`, the compound was classed as inactive in [1], in test [3], in [4], in test [18], in [5] and in [8]. For the same compound, the outcome in [9], in test [19], in [10], in [11], in [12] and in [13] was inactive. The compound was called inactive in test [14], in test [15], in test [16] and in test [17]. Also, the AC50 in [2] is 40.6 µM (active); in test [6] it was 145 µM (active).

On to `CC(Cl)CN(C)C` (stereo unspecified), for which the compound was classed as inactive in [1], in [2], in [3], in [4], in test [18] and in test [5]. Besides, the compound was called inactive in test [6], in test [7], in [8], in test [9], in test [19] and in [10]. Moreover, the compound was classed as inactive in test [11], in test [12], in test [13], in test [14], in test [15] and in test [16]. Besides, the outcome in test [17] was inactive.
